Compound activity: PubChem BioAssay, Pan Lab, Icahn School of Medicine at Mount Sinai
RBX1-CUL1 inh – inhibitors of human ROC1-CUL1 ubiquitin ligase activity; 140,000 tested, 0.6% active; AID 1347404, 2020; E3 ubiquitin-protein ligase RBX1 (Homo sapiens) + Cullin-1 (Homo sapiens), P62877+Q13616; in vitro K48 di-Ub FRET, acceptor:donor ratio, 45 min; inhibition, % at 10 µM; in the data active = inhibition above about 25%
Of the large screens only hits and unclear results are named; the others gave an inactive call. The sample as a whole holds a higher share of hits than the screen did.

COc1ccccc1C1CC(c2ccccc2)=NN1c1ccccc1 (configuration not stated)	none
COc1ccc(CC2(CCC(=O)NCCc3cccc4ccccc34)CCC(=O)N2)c(F)c1 (configuration not stated)	none
COc1cc(/C=C2\C(=O)N(c3ccccc3Cl)N=C2C)cc(I)c1O	RBX1-CUL1 inh 78
COc1cc(/C=C2/C(=N)N3N=C(c4ccco4)SC3=NC2=O)cc(OC)c1OC	none
CCC(C)NC(=O)c1ccccc1NC(=O)c1ccncc1 (configuration not stated)	none
CC(C)CNC(=O)c1ccc(CN2CCCC2)cc1	none
NC(=O)CSc1nc(N2CCOCC2)nc(N2CCOCC2)n1	RBX1-CUL1 inh 50
CN(Cc1ccco1)c1ccc(C(=O)N2CCC(Oc3cccnc3)CC2)cn1	none
CCc1cc(C(=O)N2CCc3c(sc(S(=O)(=O)N4CCCC4)c3C(=O)OC)C2)n(C)n1	none
NC(=O)c1c(SCC(=O)c2ccccc2)sc(C(=O)c2ccccc2)c1N	RBX1-CUL1 inh 31
CN(c1ccccc1)c1ccc(/C=C2\C(=O)NN(c3ccccc3)C2=O)cc1	RBX1-CUL1 inh 31
COc1cccc2c1NC(=O)C(Cl)(Cl)C2=O	none
O=C1c2ccccc2COc2ccccc21	none
Cc1nnc(Cl)c2ccccc12	none
O=C1NC(=O)C(CC(=O)c2ccc(Cl)cc2)S1 (configuration not stated)	none
COc1ccc(C(=O)C(C2=NCCN2)n2cncn2)cc1 (configuration not stated)	none
CCN(CC)CCN1C(=O)C(=O)C(C(=O)c2cccs2)C1c1ccc(C)o1 (configuration not stated)	none
N#CC1C(=N)Oc2n[nH]c(-c3ccc(-c4ccccc4)cc3)c2C1c1ccccc1F (configuration not stated)	none
CCCSc1nc2sc3c(c2c(=O)[nH]1)CC(C)(C)OC3	none
COc1ccc2c(c1)-c1nc(NC(=O)c3ccccc3F)sc1CC2	none
CC(C)Oc1c(-c2ccco2)c(=O)c1=O	RBX1-CUL1 inh 68.5
CC(C)(C)c1ccc(-c2n[nH]c(=S)n2-c2ccccc2)cc1	none
O=C(O)c1cccc(-c2ccc(-c3nc4sc5c(c4c(=O)[nH]3)CCCC5)o2)c1	RBX1-CUL1 inh 97.4
COc1ccc(/C=C2\C(=O)N(Cc3ccco3)C(=O)N(C(C)C)C2=O)c(OC)c1	RBX1-CUL1 inh 101
Cn1c(SCC(=O)O)nnc1-c1ccc(N)cc1	none
Cc1ccc(S(=O)(=O)N=S=C(Sc2ccccc2)c2c(C)cc(C)cc2C)cc1	none
CCOC(=O)c1c(NC(=O)c2ccccc2)sc(C)c1-c1ccc(F)cc1	none
O=C(O)/C=C/c1cc(Br)ccc1OCc1ccc(F)cc1	none
CC(CCc1nc2ccccc2o1)C1CCC2C3CC[C@@H]4CC(OCCC(=O)O)CC[C@]4(C)C3CC[C@]12C (some centres not stated)	RBX1-CUL1 inh 40
O=C(O)c1ccc(N2C(=O)c3cccc4c([N+](=O)[O-])ccc(c34)C2=O)cc1O	none
N#Cc1nc(N2CCOCC2)nc(N2CCOCC2)n1	none
CC1=NN(c2ccc(F)cc2)C(=O)/C1=C/c1ccc2c(c1)n(C)c(=O)n2C	none
CC(C)NC(=O)CSc1nc(-c2cccs2)cc(-c2ccc(Cl)cc2)c1C#N	none
O=C(CCc1ccccc1)N/N=C/c1cccc(Cl)c1Cl	none
C=CCN1C(=O)/C(=C/c2ccc(Cl)cc2Cl)NC1=S	none
O=C1NN(c2ccc(F)cc2)C(=O)/C1=C\c1ccc(F)cc1	none
CC(C)Oc1c(-c2ccccc2)c(=O)c1=O	none
CCOC(=O)c1c(-c2ccc(C)cc2)csc1NC(=O)CN1CC(C)OC(C)C1 (configuration not stated)	none
COc1ccc(C2=C(C#N)C(=S)N=C(C3CC3)C2)cc1	none
COc1ccc(C2C(C(=O)Nc3ccc(Cl)cc3)C(C)=Nc3ncnn32)cc1 (configuration not stated)	none
CC(C)N1C(=O)/C(=C\c2ccc(N(C)C)cc2)C(=O)N(Cc2ccco2)C1=O	none
Cc1ccc(N2NC(=O)/C(=C/c3ccc(F)cc3)C2=O)cc1	RBX1-CUL1 inh 71
COc1ccc(C(=O)Nc2nc3c(s2)Cc2cc(OC)ccc2-3)cc1	RBX1-CUL1 inh 40
COC(=O)C1C(=N)OC2=C(C(=O)CC(C)(C)C2)C1c1cccs1 (configuration not stated)	none
O=C1NN(c2cccc(Cl)c2)C(=O)/C1=C/c1ccc(Cl)cc1	RBX1-CUL1 inh 64
O=C(O)c1ccc(-c2ccc(-c3nc4sc5c(c4c(=O)[nH]3)CCCCC5)o2)cc1	none
CCOc1ccc2nc(N3CCCC(C(=O)N4CCC(O)(c5ccccn5)CC4)C3)nc(C)c2c1 (configuration not stated)	none
COCCCNc1nc2nonc2nc1NC1CC1	none
COc1ccc(CCCC(=O)Nc2ccc(Br)c(C)c2)cc1C	none
CCc1cccc2c1=NC(=O)C=2c1sc(Nc2cccc(Cl)c2)nc1O	none
CCn1cc(Cl)c(C(=O)N(C)C23CC4CC(CC(C4)C2)C3)n1	none
COc1cc(C2c3c(n[nH]c3-c3ccc(Cl)cc3)OC(=N)C2C#N)ccc1OCc1ccccc1 (configuration not stated)	none
CC(COCCc1nn[nH]n1)OCCc1nn[nH]n1 (configuration not stated)	none
O=C1c2ccccc2C(=O)N1CC#Cc1ccccc1	none
CN1CCc2c(sc3c2C(=O)NC(c2ccccc2F)N3)C1 (configuration not stated)	none
CN(Cc1n[nH]c2c1CCCC2)C(=O)COc1ccc(N2CCN(c3ccccn3)CC2)nn1	none
